Reference: PubChem BioAssay (NCATS)
Values joined by “and” are separate entries in the source; they are usually repeats but may differ in a detail not shown here. Equal values may be shown once. Inconclusive results are not listed. Active and inactive are the calls of the source. Unless noted, the call rests on the fitted dose curve; in most records, active means well fitted curve in the direction sought with a large enough effect; inconclusive means small, poorly fitted or top-dose-only effect, or another doubt; inactive means no such curve, though single readings can be large; an effect the other way counts as inactive or inconclusive.

What was measured:
[1] = P-glycoprotein substrates identified in KB-3-1 adenocarcinoma cell line, qHTS therapeutic library screen (AID 1346986); further: nearly all actives have a fitted effect of over 60% in size;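 further: potency means the concentration at half of the fitted maximal effect; potency is for cytotoxicity meaning loss of cell viability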
Outline: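 KB-3-1 parental and colchicine-selected P-gp-overexpressing KB-8-5-11 cells (colchicine omitted during assay), 500 cells/well, dosed in dose-response for 72 h at 37 °C; CellTiter-Glo luminescence. Cytotoxic: curve class -1.1 to -2.4, max response >50%, AC50 < 10 uM.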

[2] = P-glycoprotein substrates identified in KB-8-5-11 adenocarcinoma cell line, qHTS therapeutic library screen (AID 1346987); further: nearly all actives have a fitted effect of over 65% in size; further: potency means the concentration at half of the fitted maximal effect
Outline: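 Steps: plate 500 KB-8-5-11 cells/well in DMEM + 10% FCS (colchicine removed); pin compounds in dose-response; incubate 72 h, 37 degree C, 5% CO2; add CellTiter-Glo, 5 min; read luminescence.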

[3] = Primary qHTS for inhibitors of nuclear receptor binding SET domain protein 2 (NSD2) in an isogenic RCH-ACV NSD2 p.E1099K mutant (9B) (AID 1645876); further: nearly all actives have a fitted effect of over 70% in size; further: potency means the concentration at half of the fitted maximal effect
[4] = Primary qHTS for inhibitors of nuclear receptor binding SET domain protein 2 (NSD2) in an RCH-ACV wild type WT cells (2C) (AID 1645877); further: nearly all actives have a fitted effect of over 70% in size; further: potency means the concentration at half of the fitted maximal effect
[5] = target: Glutathione peroxidase 1 (Homo sapiens) (UniProt P07203); experiment: Primary qHTS Assay for Inhibitors of Recombinant Selenoprotein Glutathione Peroxidase 1 (GPX1) (AID 1845191); further: nearly all actives have a fitted effect of over 65% in size; further: potency means the concentration at half of the fitted maximal effect
Outline: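 GR-coupled assay: compounds preincubated 30 min at room temperature with GPX1, then reaction started with CHP; final 10 nM GPX1, 1 mM GSH, 0.5 mM CHP, 0.5 mM NADPH, 100 nM GR, 0.01% BSA, pH 7.5 Tris buffer. NADPH fluorescence (340/450 nm) read at 0 and 15 min.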

[6] = qHTS drug screen for cell cycle checkpoint inhibitors in PARPi-resistant BRCA-mutant ovarian cancer cell lines. (AID 1963452; calls by dose curve); conditions: PEO1/OlaR viability, CellTiter-Glo luminescence, 96 h, stronger effect = lower value
Outline: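 PEO1, PEO4 and PEO1/OlaR ovarian cancer cells, 600 per well, exposed 96 h at 37C to a dilution series. Viability read by CellTiter-Glo luminescence, normalized to DMSO and empty wells; activity summarized as Z-AUC.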

[7] = target: Calcium and integrin-binding protein 1 (Homo sapiens) (UniProt Q99828); experiment: Primary qHTS for Identification of Calcium Integrin Binding Protein 1 (CIB1) Competitor (AID 1508620);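 further: GST tagged CIB1 binding a fluorescein labelled alphaIIb integrin peptide tracer; top concentration of the series differs between compounds; on the % scale 0 is the no-effect control and ±100 the full control effect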
Outline: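 Fluorescence polarization competition: GST-tagged CIB1 (1 uM final) preincubated with compound 15 min at room temperature, then FITC-labelled alphaIIb peptide (100 nM final) added. After 15 min at room temperature, polarization read at Ex 480/Em 540.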

[8] = target: Phospholipid hydroperoxide glutathione peroxidase GPX4 (Homo sapiens) (UniProt P36969); experiment: Primary qHTS Assay for Inhibitors of Recombinant Selenoprotein Glutathione Peroxidase 4 (GPX4) (AID 1845192); conditions: outcome: dose series up to 50 µM unless noted; further: series mostly up to about 50 µM; on the % scale 0 is the no-effect control and ±100 the full control effect; nearly all actives have a fitted effect of over 65% in size
Outline: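 GR-coupled assay: recombinant GPX4 preincubated 30 min with compound at room temperature; final 200 nM GPX4, 1 mM GSH, 0.5 mM cumene hydroperoxide, 0.5 mM NADPH, 100 nM GR, 0.01% BSA, pH 7.5 Tris. NADPH fluorescence (340/450 nm) read at 0 and 15 min.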

[9] = measured here: PEO1 parental Z-AUC

Sequence of Glutathione peroxidase 1 (Homo sapiens) (P07203 whole entry, looked up): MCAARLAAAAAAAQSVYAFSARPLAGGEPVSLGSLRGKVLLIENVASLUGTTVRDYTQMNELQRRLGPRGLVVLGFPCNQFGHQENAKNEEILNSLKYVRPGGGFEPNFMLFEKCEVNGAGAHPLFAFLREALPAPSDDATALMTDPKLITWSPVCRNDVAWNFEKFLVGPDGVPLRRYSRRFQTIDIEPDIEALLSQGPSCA
Sequence of Calcium and integrin-binding protein 1 (Homo sapiens) (Q99828 whole entry, looked up): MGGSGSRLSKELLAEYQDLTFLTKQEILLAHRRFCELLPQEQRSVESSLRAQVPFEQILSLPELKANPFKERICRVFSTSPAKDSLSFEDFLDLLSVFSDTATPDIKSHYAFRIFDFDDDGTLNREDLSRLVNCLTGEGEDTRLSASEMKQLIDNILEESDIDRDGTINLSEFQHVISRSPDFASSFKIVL
Sequence of Phospholipid hydroperoxide glutathione peroxidase GPX4 (Homo sapiens) (P36969 whole entry, looked up): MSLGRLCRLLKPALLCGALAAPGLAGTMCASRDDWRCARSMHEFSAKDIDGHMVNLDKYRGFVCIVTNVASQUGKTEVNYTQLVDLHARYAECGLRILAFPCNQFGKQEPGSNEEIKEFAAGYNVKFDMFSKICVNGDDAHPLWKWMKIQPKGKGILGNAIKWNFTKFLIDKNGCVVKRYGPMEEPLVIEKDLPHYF

SMILES | Potency [1] | Potency [2] | Potency [3] | Potency [4] | Potency [5] | Z-AUC [6] | Z-AUC [6, 9] | Z-AUC ([6]; measured here: PEO4 Z-AUC) | outcome [7] | Potency [8]
O=C1NC(=O)C(c2c[nH]c3ccccc23)=C1c1c[nH]c2ccccc12 | inactive | inactive | 18600 nM (active) | 20900 nM (active) | inactive | 1.34 (inactive) | 0.607 | 0.134 |  | 
Cc1cc(Nc2nc(NC(C)c3ccc(F)cc3)c(C#N)cc2F)n[nH]1 (centres undefined) | 0.164 µM (active) | 0.731 µM (active) | 920 nM (active) | 731 nM (active) |  |  |  |  |  | 
CC(C)C(=O)OC[C@H]1O[C@@H](n2ccc(N)nc2=O)[C@](C)(F)[C@@H]1OC(=O)C(C)C | inactive | inactive | inactive | inactive |  |  |  |  |  | 
O=C(NOCCO)c1ccc2cncn2c1Nc1ccc(I)cc1F | inactive | inactive |  |  | inactive | 1.17 (inactive) | 0.484 | 0.455 |  | 
O=C1CCc2cc(S(=O)(=O)Nc3ccc(F)c(Cl)c3)c(F)cc2N1 | inactive | inactive | inactive |  | inactive |  |  |  | inactive | 
CCOc1ccc(/C=C2\SC(=O)N(CCN)C2=O)cc1 | inactive | inactive | inactive | inactive |  |  |  |  |  | 
N#Cc1ccc(-c2c(-c3ncn[nH]3)sc(N3CCOCC3)c2C#N)c(F)c1 | 2.06 µM (active) | 5.8 µM (active) | 1.03 µM (active) and 934 nM (active) | 651 nM (active) and 1.18 µM (active) | inactive | -1.04 (inactive) | -1.47 | -1.34 |  | inactive
CCn1c(=O)c2cc(C(N)=O)c(N)nc2n(C2CC2)c1=O | inactive | inactive | inactive | inactive |  |  |  |  |  | 
Cc1cc(I)ccc1Nc1c(C(=O)NOCC2CC2)cc(F)c(F)c1F | 23.1 µM (active) | 18.4 µM (active) | 8330 nM (active) | 7420 nM (active) | inactive | 0.467 (inactive) | 0.0632 | 0.231 |  | 
O=C1CCCC2=C1C(c1ccncc1Br)N=C(Nc1nc3ccccc3o1)N2 (centres undefined) | inactive | inactive |  |  | inactive |  |  |  | inactive | 
CC(N)C1CCC(C(=O)Nc2ccncc2)CC1 (centres undefined) | inactive | inactive | inactive | inactive |  |  |  |  |  | 
Cc1cc(Nc2cc(C)c(C#N)c(NC(C)CCCC(C)(C)O)n2)n[nH]1 (centres undefined) | 1.46 µM (active) | 1.3 µM (active) | 1030 nM (active) | 1160 nM (active) | inactive |  |  |  |  | 
O=C1c2ccccc2-c2nc3nnnn3nc21 (tested in a mixture with another compound) | 0.92 µM (active) | 0.92 µM (active) | 82 nM (active) | 184 nM (active) | 16.1 µM (active) |  |  |  |  | 
O=C1NC(=O)/C(=C\c2ccc3nccc(-c4ccncc4)c3c2)S1 | 1.16 µM (active) | 1.46 µM (active) | 326 nM (active) | 366 nM (active) |  |  |  |  |  | 
CC(C)n1cc(-c2ccc(Oc3ccccc3)cc2)c2c(N)ncnc21 | 14.6 µM (active) | 9.2 µM (active) | 1640 nM (active) | 2060 nM (active) | inactive |  |  |  | inactive | 
Cc1cc(-c2ccc(/C=C3\SC(=Nc4ccc(Cl)c(C(=O)O)c4)NC3=O)o2)c([N+](=O)[O-])cc1C | inactive | inactive | inactive | inactive | 20.2 µM (active) |  |  |  |  | 
Cc1ccc([N+](=O)[O-])cc1S(=O)(=O)N(C)/N=C\c1cnc2ccc(Br)cn12 | 0.164 µM (active) | 0.231 µM (active) | 58 nM (active) | 51.7 nM (active) |  |  |  |  |  | 
CSc1cc2c(s1)c1cnn(Cc3ccccc3F)c(=O)c1n2C | inactive | inactive | inactive | inactive |  |  |  |  |  | 
Clc1ccc2ncc(-c3cccc(NC4CCNC4)n3)n2c1 (centres undefined) | 0.82 µM (active) | 10.3 µM (active) | 1300 nM (active) | 1160 nM (active) | inactive |  |  |  | inactive | 
O=C(Nc1cccc(Nc2cc(Nc3cccc(C(F)(F)F)c3)ncn2)c1)C1CC1 | 0.92 µM (active) | 0.92 µM (active) | 731 nM (active) | 920 nM (active) | inactive |  |  |  |  | 
CN1CCCN(C(=O)c2cccc(-c3ccc(/C=C4\C(=O)Nc5ccc(Cl)cc54)o3)c2)CC1 | 8.2 µM (active) | 9.2 µM (active) | 231 nM (active) | 231 nM (active) |  |  |  |  |  | 
S=c1ssc2c1CCC2 | inactive | inactive | inactive | inactive | 14.3 µM (active) |  |  |  |  | 
O=C1CCCC2=C1C1(CCCC1)N=C(Nc1nc3ccccc3o1)N2 | inactive | inactive | inactive | inactive | inactive |  |  |  | inactive | 
